Source: the supplement of paper PMC10477191
± gives the standard deviation of the averaged measurements.

Each molecule was assayed on Drosophila ezoana antennal basiconic sensillum ab5 (assay: odor-evoked OSN spike response (post minus pre-stimulus); higher = stronger neuronal excitation). Conditions: odor dilution: 10^-4.
Protocol: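 Single sensillum recordings from antennal basiconic sensilla of D. ezoana. A 500 ms pulse of odorant (10^-4 in mineral oil or DMSO) was delivered; the response is the change in action potential frequency between the 1 s pre- and post-stimulus windows (spikes/s).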

SMILES | odor-evoked OSN spike response
COc1cccc(OC)c1O [Phenol, 2,6-dimethoxy- (powder)] | 86.2 ± 29 spikes/s
CC(=O)c1ccccc1 [Acetophenone] | 77.7 ± 24 spikes/s
CC(=O)OC/C=C(\C)CCC=C(C)C [geranyl acetate] | 112 ± 41 spikes/s
